Results filed as inconclusive are left out. Entries that show only a call come without a potency. Active and inactive are the calls of the source. Calls follow the shape of the dose curve; as a rule, active = well fitted inhibition curve with a large enough effect; inconclusive = small, poorly fitted or top-dose-only effect; inactive = no such curve, though single readings can be large or run the other way.

The target of assay [1] is N-terminal Xaa-Pro-Lys N-methyltransferase 1 (Homo sapiens) (UniProt Q9BV86). Description: qHTS Assay for Inhibitors of N-terminal methyltransferase 1 (NTMT1): LOPAC validation of the NTMT1 SAHH-coupled ThioGlo3 Assay (AID 1347143).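 Also: SAH from peptide methylation measured as thiol fluorescence via SAHH coupling and ThioGlo3; nearly all actives have a fitted effect of over 70% in size.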 A digest of the protocol: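 Recombinant human NTMT1 (125nM) was pre-incubated 1 min at room temperature with compounds over a concentration range, then a mix of 100uM SAM, 10uM SAHH and 15uM ThioGlo3 (concentrations in added reagent) was added. ThioGlo3 fluorescence (ex 340/em 450nm) after 30 min was normalized to the initial reading.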
Chain of N-terminal Xaa-Pro-Lys N-methyltransferase 1 (Homo sapiens) (Q9BV86 whole entry, looked up): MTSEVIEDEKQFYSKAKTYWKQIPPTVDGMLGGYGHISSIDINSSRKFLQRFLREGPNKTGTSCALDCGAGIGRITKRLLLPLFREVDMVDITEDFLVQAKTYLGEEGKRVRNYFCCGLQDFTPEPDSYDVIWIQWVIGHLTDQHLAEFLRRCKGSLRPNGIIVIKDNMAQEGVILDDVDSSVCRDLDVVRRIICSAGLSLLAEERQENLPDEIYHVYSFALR
For orientation: qHTS replaces the single test concentration by a dilution series.

The subject of assay [2] is Zika virus NS2B-NS3 protease (unlinked). Put plainly: Optimization of GU AMC qHTS for Zika virus inhibitors: Unlinked NS2B-NS3 protease assay (AID 1347151). Also: nearly all actives have a fitted effect of over 80% in size. The gist of the method: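 Unlinked protease (25 nM final); buffer 10 mM Tris-HCl pH 8.0 + 0.01% Tween 20; AMC substrate; 15 min RT, dark; Δfluorescence normalized to no-inhibitor/no-enzyme controls; 4-parameter Hill fit.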
Potency is read from the fitted curve at half-maximal effect.

Consider `CC(N=C(NC#N)Nc1ccncc1)C(C)(C)C` (stereo unspecified), for which the Potency entry in assay [1] and in assay [2] was “inactive” throughout.
For the compound `NC(=O)c1cn(Cc2c(F)cccc2F)nn1`, the Potency entry in assay [1] and in assay [2] was “inactive” in each case.
`NC1=NCC2c3ccccc3Cc3ccccc3N12` (stereo unspecified): the Potency result in assay [1] and in assay [2] was “inactive” each time.
`CNCCC(Oc1ccccc1OC)c1ccccc1` (stereo unspecified): the Potency entry in assay [1] and in assay [2] was “inactive” each time.
As to `CC(C)(C)c1ccc(C(=O)CCCN2CCC(OC(c3ccccc3)c3ccccc3)CC2)cc1`, the Potency result in assay [1] and in assay [2] was “inactive” each time.
In the case of `O=C(O)CP(=O)(O)O`, the Potency result in assay [1] and in assay [2] was “inactive” throughout.
Take `CN(C)CCCN1c2ccccc2Sc2ccccc21`: the Potency in assay [1] was 44.7 µM (active). Moreover, the Potency entry in assay [2] is “inactive”.
The like results for `CCCOc1ccccc1-c1nc2n[nH]nc2c(=O)[nH]1` were, in that order, “inactive” and “inactive”.
The matching figures for `NC(N)=N/N=C/c1c(Cl)cccc1Cl`: “inactive” and “inactive”.
On to `N[C@@H](COP(=O)(O)O)C(=O)O`, for which the Potency entry in assay [1] and in assay [2] was “inactive” throughout.
Turning to `CN1CCN(C2=Nc3ccccc3Oc3ccc(Cl)cc32)CC1`, the Potency result in assay [1] and in assay [2] was “inactive” each time.
`CC(C)NNC(=O)c1ccncc1`: the Potency entry in assay [1] and in assay [2] was “inactive” throughout.
In the case of `COc1cc(C(=O)OCCCN2CCCN(CCCOC(=O)c3cc(OC)c(OC)c(OC)c3)CC2)cc(OC)c1OC`, the Potency result in assay [1] and in assay [2] was “inactive” in each case.
For the compound `CN(C)CCN(Cc1cccs1)c1ccccn1`, the Potency entry in assay [1] and in assay [2] was “inactive” throughout.
With `O=C(O)CCCCCCCC(=O)O`, the Potency result in assay [1] and in assay [2] was “inactive” throughout.
Turning to `CCOC(=O)C1=C(C)NC(C)=C(C(=O)OC)C1c1cccc([N+](=O)[O-])c1` (stereo unspecified), the Potency entry in assay [1] and in assay [2] was “inactive” throughout.
For `CN(C(=O)CCCOc1ccc2[nH]c(=O)ccc2c1)C1CCCCC1`, the Potency in assay [1] was 79.4 µM (active); in assay [2], 26.7 µM (active).
With `Cc1nnc(SCC2=C(C(=O)O)N3C(=O)[C@@H](NC(=O)Cn4cnnn4)[C@H]3SC2)s1`, the Potency in assay [1] was 50.1 µM (active). Further, the Potency entry in assay [2] was “inactive”.
